{"source": "PubChem BioAssay (NCATS)", "note": "Calls of active or inactive are those of the source. Calls come from the whole dose curve; as a rule, active = well fitted inhibition curve with a large enough effect; inconclusive = small, poorly fitted or top-dose-only effect; inactive = no such curve, though single readings can be large or run the other way.", "data": [{"assay": "qHTS assay for measurement of the activity of small molecule inhibitors on Zika virus induced Caspase-3 activity in human astrocytoma cells (AID 1224859)", "settings": "SNB-19 ZIKV-induced caspase-3/7, luminescence, 6 h; series mostly up to 45.7 µM", "excerpt": "National Center for Advancing Translational Sciences [NCATS]\nJohns Hopkins University School of Medicine\nIncrease in the Caspase-3 activity indicates an activation of apoptosis cell death pathway caused by Zika virus infection in certain types of neuronal cells including human neural progenitor cells (hNPCs), astrocytes, and astrocytoma cell line (SNB-19). This cell-based caspase-3 activity assay measures the increased caspase-3 activity in the astrocytoma cell line (SNB-19) after a 6-hour Zika virus infection with a luminescence readout. A decrease in the luminescence signal in this assay by small molecule treatment indicates an inhibitory effect of that small molecule on the Zika virus induced caspase-3 activity that may correlate with its effect on reduction of Zika virus caused cell death.\nThe medium for SNB-19 cells is composed of RPMI 1640 (ATCC, Cat.# 30-2001), 10% fetal bovine serum (FBS) (GE healthcare Life Sciences, Cat.# SH30071.03), and 1% Pen/Strep (Gibco, Cat.# 15140-122). A Caspase-Glo 3/7 assay kit (catalog number G8092; Promega, Madison, WI) was used to detect caspase-3 activity induced by Zika virus infection in human cells. The reagent mixture was reconstituted as described in the protocol from the manufacturer. Polystyrene tissue culture treated and PDL coated white plates were obtained from Greiner Bio-One (Monroe, NC). Cells were seeded in 384- or 1536-well assay plates and cultured at 37 C with 5% CO2 for 16 to 20 hours. The typical cell seeding density in the 1536-well plate assay is 250 cells/well in 3ul medium for SNB-19 cells in tissue culture treated plates. Compounds were added to cells and incubated for one hour before addition of ZIKV solution to cells (2 FFU/cell). After incubation at 37 C with 5% CO2 for 6 hours, the reagent mixture of Caspase-Glo 3/7 assay kit was added to each well, followed by incubation at room temperature for 30 minutes. The luminescence intensity of the assay plates was measured using a ViewLux plate reader (PerkinElmer). Data were normalized by using the cell-containing wells without ZIKV as a negative control (0% induction of caspase 3/7 activity) and wells containing ZIKV infected cells (Caspase-3 activity induced) as a positive control (100% induction of caspase 3 activity). The percentage inhibitions of the increased Caspase-3 activity by small molecule inhibitors were then calculated.", "values": [{"smiles": "C[C@]12CC[C@@H]3c4ccc(O)cc4C[C@@H](CCCCCCCCCS(=O)CCCC(F)(F)C(F)(F)F)[C@H]3[C@@H]1CC[C@@H]2O", "note": "(stereo not given in full)", "outcome": "inactive"}, {"smiles": "NC1=NCC2c3ccccc3Cc3ccccc3N12", "note": "(stereo not given)", "outcome": "inactive"}, {"smiles": "CC(=O)[C@]1(O)Cc2c(O)c3c(c(O)c2[C@@H](O[C@H]2C[C@H](N)[C@H](O)[C@H](C)O2)C1)C(=O)c1ccccc1C3=O", "outcome": "inactive"}, {"smiles": "CCCN(CCC)CCc1cccc2c1CC(=O)N2", "outcome": "inactive"}, {"smiles": "C(=C\\c1ccccc1)/CN1CCN(C(c2ccccc2)c2ccccc2)CC1", "outcome": "inactive"}, {"smiles": "COCCOC(=O)C1=C(C)NC(C)=C(C(=O)OC(C)C)C1c1cccc([N+](=O)[O-])c1", "note": "(stereo not given)", "outcome": "inactive"}, {"smiles": "Fc1ccc(C(c2ccc(F)cc2)N2CCN(C/C=C/c3ccccc3)CC2)cc1", "outcome": "inactive"}, {"smiles": "COc1cc2c(cc1OC)-c1cc(=Nc3c(C)cc(C)cc3C)n(C)c(=O)n1CC2", "outcome": "inactive"}, {"smiles": "OCCN1CCN(CC/C=C2/c3ccccc3Sc3ccc(C(F)(F)F)cc32)CC1", "outcome": "inactive"}, {"smiles": "COCCc1ccc(OCC(O)CNC(C)C)cc1", "note": "(stereo not given)", "outcome": "inactive"}, {"smiles": "Cc1ccc(S(=O)(=O)NC(=O)NN2CCCCCC2)cc1", "outcome": "inactive"}, {"smiles": "CC(=O)Oc1cc(C(C)C)c(OCCN(C)C)cc1C", "outcome": "inactive"}, {"smiles": "COc1ccc([C@@H]2Sc3ccccc3N(CCN(C)C)C(=O)[C@@H]2OC(C)=O)cc1", "outcome": "inactive"}, {"smiles": "C[N+](C)(C)CCOC(=O)CCC(=O)OCC[N+](C)(C)C", "outcome": "inactive"}, {"smiles": "CN1CCN(CC(=O)N2c3ccccc3C(=O)Nc3cccnc32)CC1", "outcome": "inactive"}, {"smiles": "CCn1ccnc1CC1COc2ccccc2O1", "note": "(stereo not given)", "outcome": "inactive"}, {"smiles": "C#CCN(C)CCCOc1ccc(Cl)cc1Cl", "outcome": "inactive"}, {"smiles": "c1cc(CN2CCCCC2)cc(OCCCNc2nc3ccccc3s2)c1", "outcome": "inactive"}, {"smiles": "CCCC(C(=O)OCCN(CC)CC)(c1ccccc1)c1ccccc1", "outcome": "inactive"}, {"smiles": "O=C1CC2(CCCC2)CC(=O)N1CCCCN1CCN(c2ncccn2)CC1", "outcome": "inactive"}, {"smiles": "C=CCc1ccccc1OCC(O)CNC(C)C", "note": "(stereo not given)", "outcome": "inactive"}, {"smiles": "CC(C)(Oc1ccc(CCNC(=O)c2ccc(Cl)cc2)cc1)C(=O)O", "outcome": "inactive"}, {"smiles": "Cc1nc2c([nH]1)c(=O)n(C)c(=O)n2Cc1ccco1", "outcome": "inactive"}, {"smiles": "CC(N=C(NC#N)Nc1ccncc1)C(C)(C)C", "note": "(stereo not given)", "outcome": "inactive"}, {"smiles": "CCCOc1ccccc1-c1nc2n[nH]nc2c(=O)[nH]1", "outcome": "inactive"}, {"smiles": "O=C(O)CCCCCCCC(=O)O", "outcome": "inactive"}, {"smiles": "Cc1scc2c1N(C(=O)CN1CCN(C)CC1)c1ccccc1NC2=O", "outcome": "inactive"}, {"smiles": "Nc1c2c(nc3ccccc13)CCCC2O", "note": "(stereo not given)", "outcome": "inactive"}, {"smiles": "CN(C)CCOC(=O)COc1ccc(Cl)cc1", "outcome": "inactive"}, {"smiles": "CC(C)(C)NCC(O)c1cc(O)cc(O)c1", "note": "(stereo not given)", "outcome": "inactive"}, {"smiles": "C[N+](C)(C)CCCCCCCCCC[N+](C)(C)C", "outcome": "inactive"}, {"smiles": "CCn1nc(C(=O)O)c(=O)c2cc3c(cc21)OCO3", "outcome": "inactive"}, {"smiles": "CCCCCCCC/C=C\\CCCCCCCC(=O)NCc1ccc(O)c(OC)c1", "outcome": "inactive"}, {"smiles": "NC(=Nc1ccccc1)Nc1ccccc1", "outcome": "inactive"}, {"smiles": "COC(=O)C1=C(C)NC(C)=C(C(=O)OC(C)(C)CN(C)CCC(c2ccccc2)c2ccccc2)C1c1cccc([N+](=O)[O-])c1", "note": "(stereo not given)", "outcome": "inactive"}, {"smiles": "NC(Cc1ccc(Cl)cc1)C(=O)O", "note": "(stereo not given)", "outcome": "inactive"}, {"smiles": "Cc1cc(C)c(/C=C2\\C(=O)Nc3ccccc32)[nH]1", "outcome": "inactive"}, {"smiles": "NC(=O)c1cn(Cc2c(F)cccc2F)nn1", "outcome": "inactive"}, {"smiles": "CC(C)NNC(=O)c1ccncc1", "outcome": "inactive"}, {"smiles": "NC(N)=NC(=O)Cc1c(Cl)cccc1Cl", "outcome": "inactive"}]}]}
